Marburg entry inh: inhibitors of Marburg virus binding or cell entry; Marburg virus pseudotyped entry inhibition, cell reporter; Potency, µM (titrated, usually from 37.8 µM), inactives show at the highest dose activity change, negative = inhibition, usual class: inhibitors; hit rate 1.8% among 300,000; calls by dose curve; tested in HEK293 cells; note: potency is the fitted concentration of half-maximal effect; % is set by controls: 0 for no effect and ±100 for the full control effect
Cycloheximide cs: affects cycloheximide protein synthesis inhibition readout, counter-screen; cell reporter, cycloheximide protein synthesis inhibition counterscreen; max response, %; hit rate 12% among 300,000; AID 2314; in the data active = max response mostly above about 13%, no sharp cut-off; inactive = mostly below about 14%; note: read at 38.3 µM for the half of the compounds with a filed dose; 0% is about no effect
Lassa entry inh: blocks Lassa virus binding to or entry into cells | AID 540256 | Lassa virus pseudotype entry inhibition, cell reporter | hit rate 1.2% among 300,000 | Potency, µM (titrated, usually from 37.9 µM), without a hit: top-dose activity change, negative = inhibition, hits mostly inhibitors; calls by dose curve; tested in HEK293 cells; note: potency is the fitted concentration of half-maximal effect; % is set by controls: 0 for no effect and ±100 for the full control effect; nearly all actives have a fitted effect of over 50% in size
Shiga inhibitor: inhibitors of Shiga toxin in Vero cells. Vero cells, Shiga toxin protein synthesis inhibition reporter. inhibition, % at 38.7 µM. hit rate 9.2% among 290,000. AID 2315; in the data active = inhibition mostly above about 28%, no sharp cut-off; inactive = mostly below about 43%; note: 0% is about no effect
Numbers without * were called inactive; i = inactive; ? = inconclusive; · = no result shown; [ ] = remark or other dose. Compounds with a hit are over-represented: about 12% of the library has one in this group of screens.

SMILES	Marburg entry inh	Cycloheximide cs	Lassa entry inh	Shiga inhibitor
COc1ccc(/C(N)=N/OC(=O)c2ccc([N+](=O)[O-])c(C)c2)cc1OC	·	5	·	8
Clc1cccc(-c2cc3nc4c(c(N5CCOCC5)n3n2)CCCC4)c1	?	22*	-20%	46
Cc1ccc(NC(=O)Cn2c(=O)n(CCCS(=O)(=O)C3CCCCC3)c(=O)c3ccccc32)cc1F	14%[46.1 µM]	·	-1%[46.1 µM]	·
CCOC(=O)Cc1csc(NC(=O)c2cc(C)on2)n1	4%[46.1 µM]	·	14%[46.1 µM]	·
COc1cc(/C=N/O)ccc1OCc1ccc(C(=O)O)cc1	0.1µM*	54*	?	21
OC[C@@H](O)C(O)[C@H](O)[C@H](O)CO (stereo partly drawn)	·	-8	·	-3
Cc1cccc(-n2ccc(=O)c(C(=O)Nc3ccc(S(=O)(=O)N4CCOCC4)cc3)n2)c1	·	10	·	-9
Cc1ccc(N2C(=O)NC(=O)/C(=C/C=C/c3ccco3)C2=O)cc1	?	24*	-27%	26*
O=C(NC1CC1)C1=C[C@H](C2CCCCC2)C[C@H](OCc2ccc(CO)cc2)O1	·	13*	·	35*
Cc1nc(C)c(C(=O)Nc2ncc([N+](=O)[O-])s2)o1	?	-11	5.6µM*	-16
Cc1nnc(N/N=C/c2cc(C)n(-c3ccc(F)cc3)c2C)n1N	15µM*	24*	7.1µM*	4
C[C@H]1COc2cc(N3CCCC3)ccc2S(=O)(=O)N1	·	·	1%[46.1 µM]	·
CCCCCc1ccc(-c2ccc(OC)cc2)nc1	-27%	0	-27%	13
COc1ccc(NC(=O)CSc2nncc3ccccc23)cc1	·	20	·	-12
CC(=O)Nc1ccc(S(=O)(=O)Nc2cccc(-c3cn4c(n3)SCC4)c2)cc1	-1%	-3	15%	-4
Cc1[nH]n(-c2ccccc2)c(=O)c1/C=N/N(C)c1ccccc1	-2%	7	7%	45*
COc1cc(C2N(c3ccccc3)CCN2c2ccccc2)cc(OC)c1OC	-8%	13*	8%	61
CCCCN1C(=O)C(O)=C(C(C)=O)C1c1ccccc1[N+](=O)[O-] (stereo not drawn)	·	4	·	-10
Cc1coc2cc3oc(=O)c(CC(=O)NCCc4ccccc4)c(C)c3cc12	1%[46.1 µM]	·	16%[46.1 µM]	·
Cn1c(=NC(=O)C(C)(C)C)sc2cccc(F)c21	·	13	·	58*
Nc1nc(Nc2ccccc2)nc2ccccc12	?	28	?	56
Cc1cccc(C(C)Nc2ccc([N+](=O)[O-])cn2)c1 (stereo not drawn)	-2%	4	1%	1
CCN(CC)C(=O)C1CCCN(c2ncnc3c2cnn3-c2ccc(Cl)cc2)C1 (stereo not drawn)	·	23*	·	62*
O=C(NCc1ccco1)c1cc(-c2ccc(Cl)cc2)on1	?	20*	2%	77
Oc1ccc(-c2cn3ccccc3n2)cc1	·	23*	·	25
SMILES	Marburg entry inh	Cycloheximide cs	Lassa entry inh	Shiga inhibitor
COc1ccc(NC(=O)N2c3ccccc3C(C)=CC2(C)C)cc1	22%[46.1 µM]	20*	6%	38*
Cc1oc(-c2ccc3c(c2)OCCO3)cc1C(=O)NC(CCC(=O)O)C(=O)O (stereo not drawn)	-22%	27*	-22%	59
CN(C)C(=S)Nc1ccc(Br)c(Cl)c1	-24%[14.2 µM]	-1	0%	-2
COc1cc(NC(=O)CSc2nc(-c3ccco3)cc(C(F)(F)F)n2)cc(OC)c1OC	-11%[46.1 µM]	·	-21%[46.1 µM]	·
CCCCOc1ccccc1NC(=O)Cn1c(-c2cncs2)nc2ccccc21	-3%[46.1 µM]	·	-2%[46.1 µM]	·
O=C(Nc1ccccc1)Nc1ccc(Br)c(Cl)c1	-34%	42*	-30%	72*
CCOC(=O)c1ccc(Nc2nc(-c3cccnc3)nc3ccccc23)cc1	?	8	?	-17
Cn1c(SCc2ccc(Cl)cc2Cl)nc(C(F)(F)F)cc1=O	2%	-3	·	34
N/C(=N\OC(=O)c1ccccc1Cl)c1cccnc1	?	38*	?	61*
CNC(=O)NC(=O)Cn1cnc2sc(-c3ccccc3)cc2c1=O	-2%[46.1 µM]	-3	-30%	22
C/C(N)=C(/C#N)C(=O)CSc1nnc(Nc2c(C)cccc2C)s1	?	-1	-3%[46.1 µM]	40
c1ccc(OCCCCn2cnc3ccccc32)cc1	?	6	-12%	14
O=C(NCCc1ccccc1)c1ccc(NC(=O)c2cccnc2)cc1	·	23*	·	37*
CCOCC(=O)NC1CCc2cc(OC)c(OC)c(OC)c2-c2ccc(SC)c(=O)cc21 (stereo not drawn)	-17%	·	?	·
O=C(Cc1cccc([N+](=O)[O-])c1)NCc1nc2cccnc2n1Cc1ccc(F)cc1	·	·	-14%[46.1 µM]	·
CC(=O)Nc1cccc(NC(=O)Cc2nc(-c3ccccc3)sc2-c2ccc(C)cc2)c1	?	20*	?	130*
CCCCCc1nc2c(c(=O)c3ccccc3n2C)c(=O)n1Cc1ccc(OC)cc1	·	-2	·	-5
O=C(CSc1nnc2ccccn12)c1ccc2c(c1)OCCO2	?	25*	?	37*
Cc1cc(-c2nnc(CCC(=O)N(C)CCc3ccccc3)o2)no1	·	19*	·	74*
CC(C)(C)NC(=O)COc1ccc2oc3c(c2c1)CCCC3	-3%[46.1 µM]	18*	?	60
Cn1c(=O)c(C(=O)NCC2CCCO2)c(O)c2ccccc21 (stereo not drawn)	?	27*	?	45
CC(C)(C)c1ccc(C(=O)NC(=S)N2CCCC2)cc1	-16%[46.1 µM]	32*	-6%[46.1 µM]	28
O=C(CSc1ccccn1)Nc1ccc(Cl)cn1	30%	23*	12%	44
O=C(COc1ccccc1Cl)NC(=S)Nc1ccc(CN2CCOCC2)cc1	7%	-3	-17%	-2
CN(C(=O)COc1cc(C(F)(F)F)nn1C)c1ccccc1	3%	-2	-1%	15
SMILES	Marburg entry inh	Cycloheximide cs	Lassa entry inh	Shiga inhibitor
CCOC(=O)c1cnc2c(ccc3ccccc32)c1N	·	34*	·	·
COC(=O)C(C(C)C)N1CC(=O)c2ccccc2S1(=O)=O (stereo not drawn)	·	-2	·	-3
CCCCCCCCNc1ncnc2ccccc12	?	2	?	-1
CC(C)C[C@H](NC(=O)c1[nH]cnc1C(=O)N[C@@H](C)c1ccccc1)C(=O)OCc1ccccc1	·	8	·	2
O=c1c2ccccc2nnn1CSc1ccccc1F	?	63*	?	55*
COc1ccc(C2C3C(=O)N(Cc4ccccc4)C(=O)C3ON2c2ccccc2)c(OC)c1OC (stereo not drawn)	?	2	5.6µM*	25
COc1cc(/C=N/NC(=O)/C(=C/c2ccccc2)CCO)ccc1O	13%	-3	-6%	-4
COc1cccc(C(=O)C(=O)c2cccc(OC)c2OC)c1OC	?	·	-13%[46.1 µM]	·
O=C(N/N=C/c1ccc(Cl)cc1Cl)c1ccncc1	·	24*	·	45*
Cc1nc(N)nc(Nc2ccc(Cl)cc2)c1Br	26%	34*	?	43*
O=C(Nc1cccc(Cl)c1)c1ccc(Cn2cc(Cl)cn2)cc1	?	15*	4%	79*
O=C(N/N=C/C1CC=CCC1)c1ccc(Cl)cc1O (stereo not drawn)	7%	28*	13%	51
O=C(O)c1ccccc1-c1csc(-c2ccccc2)n1	?	23*	?	79*
O=C(CSc1ccccc1)Nc1nccs1	13%[46.1 µM]	28*	30%[46.1 µM]	50*
CCC(C)N(C(=O)COC(=O)CNC(=O)c1sc2ccccc2c1Cl)C1CCS(=O)(=O)C1 (stereo not drawn)	23%	46*	29%	70
COc1ccc(C2c3cc(OC)c(OC)cc3CCN2C(=O)c2ccccc2Br)cc1OC (stereo not drawn)	·	-2	·	-10

Screening data (PubChem)
